Drawing on the supplement of paper PMC9446081, this text covers relative growth for 69 compounds.

In all, about 39,000 compounds went through this assay and about 220 (0.56%) showed activity. Shown is part of a subset that was picked to be rich in actives. Unmarked numbers belong to inactive results.
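Note: Wild-type cells incubated without shaking, value is the mean of two biological replicates.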

The subject of this assay is Escherichia coli K-12 BW25113. As to the kind of experiment: relative growth (OD600 normalised to plate interquartile mean) (fraction); higher = less growth inhibition, active = 0.2 or less. To be noted: 50 µM; LB; incubation time: overnight (16-24 h).
`C[C@@H]1CN([C@H](C)CO)C(=O)c2cc(NS(=O)(=O)c3cccs3)ccc2O[C@H]1CN(C)Cc1ccc(Cl)c(Cl)c1`: the relative growth is 0.994.

Regarding `CCCCCCCCCCCCCCCC[N+](C)(C)Cc1ccccc1.[Cl-]`, the relative growth is 0.0933 (active).

For `C[C@H](CO)N1C[C@H](C)[C@@H](CN(C)Cc2ccc(C(=O)O)cc2)OCCCC[C@H](C)Oc2ccc(NC(=O)Nc3ccc4c(c3)OCO4)cc2C1=O`, the relative growth is 0.95.

Take `CC(C)NC(=O)N[C@@H]1CC[C@@H](CCN)O[C@H]1CO`: the relative growth is 0.989.

As to `Nc1nc(/C(=C/CC(=O)O)C(=O)N[C@@H]2C(=O)N3C(C(=O)O)=CCS[C@H]23)cs1`, the relative growth was 1.01.

For the compound `NC[C@H]1O[C@H](O[C@H]2[C@@H](O[C@@H]3O[C@H](CO)[C@@H](O)[C@H]3O)[C@@H](O)[C@H](N)C[C@@H]2N)[C@H](N)[C@@H](O)[C@@H]1O`, the relative growth was 0.981.

For the compound `NC(C(=O)NC1C(=O)N2C(C(=O)O)=C(Cl)CSC12)c1ccccc1` (centres undefined), the relative growth is 0.0491 (active).

With `NCc1ccccc1CC(=O)NC1C(=O)N2C(C(=O)O)=C(CSc3nnnn3CC(=O)O)CSC12` (centres undefined), the relative growth is 0.0453 (active).

With `CC1(C)SC2C(NC(=O)C(NC(=O)N3CCNC3=O)c3ccccc3)C(=O)N2C1C(=O)[O-].[Na+]` (centres undefined), the relative growth was 0.263.

Regarding `NC[C@H]1CCN(c2ccc(Oc3ccccc3)cc2)C1`, the relative growth was 0.669.

On to `C[C@@H]1CN([C@@H](C)CO)C(=O)c2cc(NC(=O)C3CCCCC3)ccc2O[C@@H]1CN(C)C(=O)Nc1cccc2ccccc12`, for which the relative growth is 1.01.

`C[C@@H](O)c1cccc(C(F)(F)F)c1`: the relative growth was 0.986.

Take `O=C(Oc1ccc(Cl)cc1)c1sc2ccccc2c1Cl`: the relative growth is 1.05.

Take `CC1=C(C(=O)O)N2C(=O)[C@@H](NC(=O)[C@H](N)c3ccccc3)[C@H]2SC1`: the relative growth is 1.03.

On to `CO[C@H]1/C=C\O[C@@]2(C)Oc3c(C)c(O)c4c(c3C2=O)[C@]2(C=C(NC(=O)/C(C)=C\C=C/[C@@H](C)[C@@H](O)[C@@H](C)[C@@H](O)[C@@H](C)[C@@H](OC(C)=O)[C@@H]1C)C4=O)OCC(=O)O2`, for which the relative growth is 0.905.

Turning to `C[C@@H]1CN([C@H](C)CO)S(=O)(=O)c2ccc(-c3cncnc3)cc2O[C@H]1CN(C)C(=O)Cc1cccnc1`, the relative growth is 0.98.

With `Nc1c2c(=O)[nH]c(=O)cc-2[nH]n1-c1ccccc1`, the relative growth was 0.972.

Take `C[C@@H]1CCCCO[C@@H](CN(C)C(=O)C2CCCCC2)[C@H](C)CN([C@@H](C)CO)C(=O)c2cc(NS(=O)(=O)c3ccccc3)ccc2O1`: the relative growth was 1.02.

For `C[C@H]1CN([C@@H](C)CO)C(=O)c2cc(NC(=O)CCCCCC(=O)Nc3ccccc3N)ccc2O[C@H]1CN(C)S(=O)(=O)c1cn(C)cn1`, the relative growth is 1.01.

`C[C@H]1CCCCO[C@H](CN(C)S(=O)(=O)c2cn(C)cn2)[C@@H](C)CN([C@@H](C)CO)C(=O)c2cc(NS(=O)(=O)c3cn(C)cn3)ccc2O1`: the relative growth was 0.995.

With `C[C@H](CO)N1C[C@H](C)[C@H](CN(C)Cc2ccccc2)Oc2c(NC(=O)Nc3cccc4ccccc34)cccc2C1=O`, the relative growth was 1.

For the compound `NS(=O)(=O)c1cc(-c2nn[nH]n2)c(NCc2cccs2)cc1Cl`, the relative growth is 0.965.

As to `COc1ccc(NC(=O)Nc2ccc3c(c2)C(=O)N([C@H](C)CO)C[C@@H](C)[C@@H](CN(C)CC2CCCCC2)OCCCC[C@@H](C)O3)cc1`, the relative growth was 0.984.

For the compound `O=C(Nc1cc(Cl)cc(Cl)c1O)c1c(O)c(Cl)cc(Cl)c1Cl`, the relative growth was 0.565.

Regarding `COc1ccc(S(=O)(=O)N(C)C[C@H]2OCCCC[C@@H](C)Oc3ccc(NC(=O)Nc4ccc(F)cc4)cc3C(=O)N([C@H](C)CO)C[C@@H]2C)cc1`, the relative growth was 1.07.

With `COC1=C(OC)C(=O)C(CCCCCCCCCCO)=C(C)C1=O`, the relative growth was 1.05.

Consider `CC(O)C1C(=O)N2C(C(=O)[O-])=C(SC3Cn4cnc[n+]4C3)C(C)C12` (centres undefined), for which the relative growth is 0.307.

Take `COC1(NC(=O)C2SC(=C(C(N)=O)C(=O)O)S2)C(=O)N2C(C(=O)O)=C(CSc3nnnn3C)CSC21` (centres undefined): the relative growth is 0.0448 (active).

In the case of `C[C@@H]1CN([C@H](C)CO)C(=O)Cc2cc(NC(=O)Nc3ccc(F)cc3)ccc2O[C@@H]1CN(C)Cc1ccc(Cl)c(Cl)c1`, the relative growth is 1.02.

For the compound `COc1ccc(CN(C)C[C@H]2OCCCC[C@H](C)Oc3ccc(NC(=O)Nc4ccc(OC)cc4)cc3C(=O)N([C@@H](C)CO)C[C@H]2C)cc1`, the relative growth is 0.901.

Turning to `C[C@H](CO)N1C[C@H](C)[C@@H](CN(C)CC2CCCCC2)Oc2ccc(NC(=O)CCN3CCOCC3)cc2C1=O`, the relative growth is 0.981.

For `COC(=O)[C@@H](NC(=O)c1cccc(NC=O)c1O)[C@@H](C)O`, the relative growth was 1.04.

`C[C@H](NC(=O)[C@@H](Cc1ccc2ccccc2c1)NC(=O)[C@@H](C)N)C(=O)N[C@@H](Cc1c[nH]c2ccccc12)C(=O)N[C@H](Cc1ccccc1)C(=O)N[C@@H](CCCCN)C(N)=O`: the relative growth is 0.98.

`C[C@H]1CC/C=C\[C@H]2O[C@@]34C=CCN(c5ccc6ccccc6c5)C(=O)[C@H]3N(CCO)C(=O)[C@@H]4[C@@H]2C(=O)O1`: the relative growth is 0.983.

For the compound `O=C(O)c1cccc(-c2ccco2)c1`, the relative growth is 1.01.

With `C[C@H]1CN([C@@H](C)CO)S(=O)(=O)c2ccc(C3=CCCC3)cc2O[C@@H]1CN(C)S(=O)(=O)c1ccc(F)cc1`, the relative growth was 1.02.

Take `NCC1OC(OC2C(N)CC(N)C(OC3OC(CO)C(O)C(N)C3O)C2O)C(N)CC1O` (centres undefined): the relative growth is 0.0445 (active).

As for `CCCC#Cc1ccc2c(c1)O[C@H](CN(C)Cc1ccc3c(c1)OCO3)[C@H](C)CN([C@H](C)CO)S2(=O)=O`, the relative growth was 1.05.

On to `CC(=O)N1CCN(C(=O)C(=O)NC[C@H](c2ccc(N(C)C)cc2)N2CCOCC2)CC1`, for which the relative growth is 0.989.

Consider `Oc1c(I)cc(Cl)c2cccnc12`, for which the relative growth was 0.463.

In the case of `C=CC(=O)NCCc1ccncc1`, the relative growth is 1.05.

As for `CC(=O)O`, the relative growth was 1.01.

Take `COc1oc(C(=O)NC2CCCCC2)c(-c2ccc(Cl)cc2)c1S(=O)(=O)c1cccc(Cl)c1`: the relative growth was 0.914.

Take `Cn1cc(S(=O)(=O)N2CCN(c3ccc(F)cc3)CC2)c(=O)n(C)c1=O`: the relative growth was 1.01.

With `O=P(O)(O)CN(CCN(CP(=O)(O)O)CP(=O)(O)O)CP(=O)(O)O`, the relative growth was 0.926.

As to `Cc1ccc(S(=O)(=O)N(C)C[C@@H]2Oc3ccc(NS(=O)(=O)c4ccc(F)cc4)cc3C(=O)N([C@H](C)CO)C[C@@H]2C)cc1`, the relative growth is 1.08.

As for `C[C@@H]1CN([C@H](C)CO)C(=O)Cc2cc(NC(=O)CCN3CCOCC3)ccc2O[C@H]1CN(C)Cc1ccc(C(=O)O)cc1`, the relative growth is 1.03.

`CCn1cc(C(=O)N2CCN(C)CC2)c(=O)c2cc(S(=O)(=O)N(C)C)ccc21`: the relative growth is 0.974.

On to `CN(C)C(=O)[C@H]1C[C@@H]2CCN(S(C)(=O)=O)C[C@H]2O1`, for which the relative growth is 0.988.

For `CCCC[P+](CCCC)(CCCC)Cc1ccc(NC(=O)[C@@H](Cc2ccc3ccccc3c2)N=C(NC2CCCCC2)NC2CCCCC2)cc1`, the relative growth was 0.0386 (active).

As to `O=C(NC(CO)C(O)c1ccc([N+](=O)[O-])cc1)C(Cl)Cl` (centres undefined), the relative growth is 0.0428 (active).

In the case of `CS(=O)(=O)NC[C@@H]1OC[C@@H]2CCN(C(=O)c3ccnnc3)C[C@@H]21`, the relative growth is 1.02.

On to `C[C@@H]1CN([C@H](C)CO)C(=O)c2ccccc2-c2ccccc2CO[C@@H]1CN(C)S(=O)(=O)c1cn(C)cn1`, for which the relative growth was 0.997.

For `COc1ccc(CN(C)C[C@H]2Oc3ccc(NC(=O)Nc4ccc(C(F)(F)F)cc4)cc3CC(=O)N([C@@H](C)CO)C[C@H]2C)cc1`, the relative growth was 0.99.

Take `CN(C)CCCNC(=O)C[C@H]1CC[C@H]2[C@@H](COC[C@@H](O)CN2C(=O)c2cc(Cl)cc(Cl)c2)O1`: the relative growth was 0.968.

Take `O=C(NCCCN1CCOCC1)[C@H]1N[C@H]2c3ccc(C4=CCCCC4)c(=O)n3C[C@H]2[C@@H]1CO`: the relative growth is 0.98.

Take `CON=C(C(=O)NC1C(=O)N2C(C(=O)[O-])=C(COC(C)=O)CSC12)c1csc(N)n1.[Na+]` (centres undefined): the relative growth was 0.0428 (active).

With `CCOC(=O)c1c(C)cc(O)c(C=O)c1O`, the relative growth is 0.0424 (active).

As to `C[C@@H]1CN([C@H](C)CO)C(=O)c2cc(NS(=O)(=O)c3ccc(F)cc3)ccc2O[C@@H](C)CCCCO[C@@H]1CN(C)C(=O)C1CCCCC1`, the relative growth was 0.993.

On to `C[C@@H]1CCCCO[C@@H](CN(C)CC2CCCCC2)[C@@H](C)CN([C@H](C)CO)C(=O)c2cc(NS(=O)(=O)c3ccccc3)ccc2O1`, for which the relative growth is 0.975.

`O=c1[nH]c(=O)n([C@H]2C[C@H](O)[C@@H](CO)O2)cc1F`: the relative growth is 0.0339 (active).

Regarding `Cn1sccc1=O`, the relative growth was 0.0369 (active).

For `CCCN1C[C@H](C)[C@@H](O)[C@](C)(O)[C@@H](CC)OC(=O)[C@H](C)[C@@H](O[C@H]2C[C@@](C)(OC)[C@@H](O)[C@H](C)O2)[C@H](C)[C@@H](O[C@@H]2O[C@H](C)C[C@H](N(C)C)[C@H]2O)[C@](C)(O)C[C@H]1C`, the relative growth is 0.116 (active).

On to `Cc1ccc(S(=O)(=O)N(C)C[C@@H]2Oc3c(NC(=O)c4ccncc4)cccc3C(=O)N([C@@H](C)CO)C[C@H]2C)cc1`, for which the relative growth was 0.999.

As for `C[C@H]1CN([C@@H](C)CO)C(=O)Cc2cc(NC(=O)CCN3CCOCC3)ccc2O[C@@H]1CN(C)Cc1ccccc1`, the relative growth is 1.01.

With `O=C(OC(C(F)(F)F)C(F)(F)F)N1CCN(Cc2ccc(C(F)(F)F)cc2N2CCCC2)CC1`, the relative growth was 0.994.

Take `N[C@@H](C(=O)N[C@@H]1C(=O)N2C(C(=O)O)=C(Cl)CS[C@H]12)c1ccccc1`: the relative growth is 0.0303 (active).

For the compound `O=C(NN=Cc1ccc([N+](=O)[O-])o1)c1ccc(O)cc1`, the relative growth is 0.973.

As for `CC(C)NC(=O)N(C)C[C@@H]1Oc2ccc(NC(=O)CCC(F)(F)F)cc2CC(=O)N([C@H](C)CO)C[C@@H]1C`, the relative growth is 0.959.
